# pKd: −log10 of the molar value.
# Experiments:
# MEK1 = tested on: T1, MEK1
# T1 construct: gene MAP2K1
# MLCK = tested on: T2, MLCK
# T2 construct: gene MYLK3
# 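Further: kd values determined as follow-up on hits from a single-replicate KINOMEscan panel screen.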
structure (smiles),measurement,setting,value
Cn1cc(-c2ccc3c(c2)CCN3C(=O)Cc2cccc(C(F)(F)F)c2)c2c(N)ncnc21 [GSK2606414],pKd,MAPKAPK2,< 5.00
CCn1c(-c2ccncc2)nc2cnccc21 [SB-735216],pKd,MARK3,< 5.00
CC(C)(C)OC(=O)NC1CCCN(c2cc(-c3ccc4c(N)n[nH]c4c3)nc(N)n2)C1 (stereo not drawn) [GSK2286096],pKd,MEK1,< 5.00
C[C@H]1CC[C@@H](C(=O)Nc2ccccc2)CN1c1cc(-c2ccc3c(N)n[nH]c3c2)nc(N)n1 [GSK2283293],pKd,MET,< 5.00
CSc1ccc(NC2=C(c3ccccc3Cl)C(=O)NC2=O)cc1 [SB-342411],pKd,MKNK1,< 5.00
Nc1n[nH]c2nnc(-c3ccccc3)cc12 [SB-517389],pKd,MLCK,< 5.00

# — PMC5540273 (PLoS ONE, 2017)
